Shiga inhibitor = Shiga toxin inhibition; Vero cells, Shiga toxin protein synthesis inhibition reporter; inhibition, % at 38.7 µM; hit rate 9.2% among 290,000; in the data active means inhibition mostly above about 28%, no sharp cut-off; inactive means mostly below about 43%; further: 0% is about no effect
CHX counter = counter-screen for Shiga toxin inhibitors: cycloheximide protein synthesis inhibition | cell reporter, cycloheximide protein synthesis inhibition counterscreen | max response, % | hit rate 12% among 300,000 | AID 2314; in the data active means max response mostly above about 13%, no sharp cut-off; inactive means mostly below about 14%; further: read at 38.3 µM for the half of the compounds with a filed dose; 0% is about no effect
Sm TGR block = blocks Schistosoma mansoni thioredoxin glutathione reductase; Q962Y6; purified TGR, DTNB reduction, TNB absorbance 405 nm; Potency, µM (top dose mostly 114 µM), for inactives: at the highest dose activity change, negative = inhibition, most hits filed as inhibitors; hit rate 3% among 360,000; active means well fitted inhibition curve with a large enough effect; inconclusive means small, poorly fitted or top-dose-only effect; inactive means no such curve, though single readings can be large or run the other way; further: potency means the concentration at half of the fitted maximal effect; on the % scale 0 is the no-effect control and ±100 the full control effect; nearly all actives have a fitted effect of over 60% in size
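TGR 20 nM + NADPH 100 uM (dispensed conc.), cpd preinc 15 min RT; start with NADPH (500 uM addition) then DTNB (15 mM addition). Kinetic TNB absorbance, 405 nm filter. Four-parameter Hill fit across titration.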
FMDV antiviral = antivirals against foot and mouth disease virus | FMDV antiviral cell-based qHTS | Potency, µM (titrated, usually from 57.9 µM), inactives show at the top dose activity change, negative = inhibition, usual class: inhibitors | hit rate 1.2% among 410,000; calls by dose curve; tested in HEK293T cells; further: read-out not given here; potency means the concentration at half of the fitted maximal effect; on the % scale 0 is the no-effect control and ±100 the full control effect; nearly all actives have a fitted effect of over 45% in size
Numbers without * were called inactive; i = inactive; u = inconclusive; x = no result shown; + = active, no number; [ ] = dose if it differs, or a comment. Hits are enriched below; roughly 12% of the tested compounds scored in any of these assays.

SMILES	Shiga inhibitor	CHX counter	Sm TGR block	FMDV antiviral
CCOc1ccc2nc(NS(=O)(=O)c3ccc(NC(C)=O)cc3)sc2c1	25	1	0%	109%
CC(C)=C1SC(N2CCN(Cc3ccccc3)CC2)=NC1=O	73	23*	-7%	5%
CC1(C)CC(=O)C(CC2CCCCC2=O)C(=O)C1 (centres undefined)	8	-1	3%	-12%
Cn1c(=O)[nH]c(=O)c2c1nc(Br)n2CCOc1ccccc1	-8	-6	-18%	18µM*
Cc1cc2nc(-c3ccc[nH]c3=O)n(Cc3ccc(F)cc3)c2cc1C	23	12*	0%	-1%
CCn1c2ccccc2c2nnc(N3CCN(c4ccc(OC)cc4)CC3)nc21	x	x	3%	-16%
O=C(Nc1ccc(Br)c2ccccc12)c1ccc2ccccc2c1O	44*	22*	u	u
Cc1ccc(NC(=O)C2=NNC(=O)CC2)cc1F	60*	35*	-1%	63%
c1ccc2c3nnc4n(c-3nc2c1)CCCS4	54	30*	-13%	0%
CCOC(=O)N/N=C(\C)c1ccc(C)c([N+](=O)[O-])c1	56	16*	-3%	-1%
CC(C)(C)c1ccc2c(c1)OC(C(=O)N/N=C\c1ccc(-c3cccc(C(=O)O)c3)o1)CO2 (centres undefined)	148*	70*	-16%	18%
O=C(OCc1ccc(Br)cc1)c1cccnc1Cl	73	27*	6%	9%
CCOC(=O)Nc1nnc(-c2ccccc2OC)s1	33*	21*	-3%	33%
CC(=O)Nc1ccc(CN2CCCCCCC2)cc1	23	9	8%	14%
Cc1nc(Cl)nc(N(C)c2ccccc2)c1[N+](=O)[O-]	-6	-1	4.5µM*	-19%
Cc1ccc(O)c(C2=Nc3ccccc3C2(C)C)c1	89*	49*	10%	43%
C=CCn1cccc(C(=O)Nc2cc(OC)cc(OC)c2)c1=O	20	26*	-1%	18%
O=C(C1CCCCC1)N1CCCc2ccccc21	31	22*	-10%	-10%
COc1ccccc1NC(=O)N1c2ccccc2Sc2ccccc21	x	x	1%	-7%
CCN1C=C(Cc2ccc(OC)cc2)C2=C(C1)C(c1ccc(OC)cc1)C(C#N)=C(N)O2 (centres undefined)	-13	-3	35µM*	u
NC(=O)c1ccccc1Nc1nc2nc3ccccc3c(=O)n2cc1Br	38*	15*	-8%	10%
COc1cccc(/C=C/C(=O)N2CCN(c3ccccn3)CC2)c1	19	19	-9%	24%
O=S(=O)(Nc1cccc2nsnc12)c1ccccc1	1	10	-25%	x
CCOC(=O)[C@H](Cc1ccc(O)cc1)NC(=O)c1ccccc1	15	-3	x	x
Cc1ccc(NC(=O)C2CCN(c3nc4ccccc4[nH]3)CC2)c(C)c1	x	x	-2%	7%
SMILES	Shiga inhibitor	CHX counter	Sm TGR block	FMDV antiviral
N#CC(c1cccc(Cl)c1)c1ccc2c(C(F)(F)F)cc(C(F)(F)F)nc2n1 (centres undefined)	4	20	15%	5µM*
Clc1ccc(OCc2nc3ccccc3[nH]2)cc1	56*	32*	-8%	6%
CCC(Cc1ccccc1)NC(=O)c1csc2c1CCCCC2 (centres undefined)	x	x	24%	15%
Cc1c(Cl)cccc1NC(=O)Nc1c[nH]c(=O)[nH]c1=O	x	x	-3%	10%
CC(OC(=O)c1ccc(Br)o1)C(=O)Nc1ccc2c(c1)OCCO2 (centres undefined)	x	x	-1%	-3%
Cc1cc(C(=O)CN2C(=O)CCC2=O)c(C)n1Cc1ccccc1	20	30*	5%[11.4 µM]	u
CCCn1c2ccccc2c2cnn(CC(=O)Nc3cccc(C(=O)OCC)c3)c(=O)c21	x	x	-2%	-17%
NNC(=S)NCc1ccco1	20	-1	-1%	-1%
CCOC(=O)c1c(C)[nH]c(C)c1C(=O)COC(=O)c1ccccc1O	-17	-1	-17%	-20%
COc1cc(CN2CCN(Cc3ccco3)CC2)cc(OC)c1	-4	1	-14%	-10%
CC1CCc2nc(NC(=O)CN3CCOCC3)sc2C1 (centres undefined)	68*	38*	-10%	35%
COc1ccccc1Nc1sc(C(=O)c2ccc(C)cc2C)c(N)c1S(=O)(=O)c1ccccc1	x	x	3%	-14%
C#CC(C)(C)NC(=O)c1ccccc1OC	-6	-4	-4%	10%
CC(=O)N1CCCc2cc(S(=O)(=O)N3CCC(C(=O)NCc4ccccc4Cl)CC3)ccc21	x	x	3%	-9%
Cc1ccccc1Nc1nc(-c2sc(NC(=O)c3ccccc3)nc2C)cs1	50*	12	-2%	x
O=C1CCCC/C1=C\Nc1ccc(S(=O)(=O)Nc2cnc3ccccc3n2)cc1	27	-1	-26%	27%
O=C(Cc1ccccc1)N/N=C/c1ccc2cccc(O)c2n1	38	32*	0%	41%
O=C1c2ccccc2-c2ccc(C(=O)N3CCOCC3)cc21	13	22*	1%	19%
CCCc1ccc2oc(C(=O)NCc3nnc(C)o3)c(C)c2c1	97*	45*	-6%	39%
CCOCc1c(C(=O)Nc2ccc3nc(N4CCOCC4)sc3c2)oc2ccccc12	x	x	-1%	20µM*
COC(=O)c1cc(Cl)c(NC(=O)/C=C/c2ccc(Cl)cc2Cl)cc1OC	11	-3	9%	-19%
N#C/C(=C\c1ccc2c(c1)OCCO2)C(=O)Nc1nccs1	94*	27	2%	59%
O=C(O)Cc1cccc(OCCCN(Cc2cccc(C(F)(F)F)c2Cl)CC(c2ccccc2)c2ccccc2)c1	10	0	x	u
Cc1ccc(NC(=O)c2c(C)cc(C)nc2SCC(=O)Nc2ccc(Br)cc2)cc1	x	x	-4%	-22%
O=c1c2ccccc2nc(-c2ccco2)n1/N=C/c1ccco1	55	16*	-6%	-2%
SMILES	Shiga inhibitor	CHX counter	Sm TGR block	FMDV antiviral
C/C(=N\NC(N)=O)c1ccccc1	18	-4	-25%	10%
CCS(=O)(=O)NCCc1csc(-c2ccc(OC)c(OC)c2)n1	-9	1	0%	-9%
C/C(=C\c1cc2ccccc2o1)C1Nc2cccc3cccc(c23)N1	x	x	13µM*	u
CC(C)(C)C(=O)NC(=S)NCCc1ccccc1	90*	39*	20µM*	20%
CC(C)[C@H]1CN=C2N(CCNC(=O)CCC3CCCCC3)[C@H](Cc3ccc(O)cc3)CN21	11	0	7.9µM*	-28%
C=CCN1CCC23c4c5ccc(O)c4OC2/C(=N/N=C2\CCC4(O)C6Cc7ccc(O)c8c7C4(CCN6CC=C)C2O8)CCC3(O)C1C5 (centres undefined)	x	x	x	21%
Nc1nc(CSCCO)nc(Nc2ccccc2)n1	7	15	11%	12%
CCN1CCN(C(c2ccc(OC)cc2)c2c(O)cc(C)n(Cc3ccco3)c2=O)CC1 (centres undefined)	x	x	5.6µM*	-21%
CC1=C(C(=O)Nc2ccccc2)C(c2ccccn2)n2ncnc2N1 (centres undefined)	-16	-1	-6%	3%
COc1cc2c(cc1OC)C1O[C@](CCCCN3C(=O)c4ccccc4C3=O)(C2)Oc2c1c(=O)oc1ccc(F)cc21	i	-4	2.5µM*	x
CCn1c(-c2cccc(OC)c2)nc2cc(NC(C)=O)cc(C(=O)N3CCCC(C(C)=O)C3)c21 (centres undefined)	x	x	x	-2%
Cc1ccccc1C(=O)Nc1ccc2nc(Nc3cccc(C(F)(F)F)c3)cc(C)c2c1	x	x	1%	u
Cc1ccc(NC(=O)CSc2ccc(-c3ccc4c(c3)OCO4)nn2)cc1F	-16	-3	-7%	25%

Bioassay records (PubChem)
